Rtt109 Vps75: C. albicans Rtt109 histone acetyltransferase inhibition. Q5AAJ8. purified Rtt109/Vps75, ThioGlo CoA-SH fluorescence, 4 h. inhibition, % at 34.9 µM. 330,000 compounds, 0.16% hits;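 active means inhibition of at least 50% in every replicate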
Target sequence (Q5AAJ8 whole entry, looked up): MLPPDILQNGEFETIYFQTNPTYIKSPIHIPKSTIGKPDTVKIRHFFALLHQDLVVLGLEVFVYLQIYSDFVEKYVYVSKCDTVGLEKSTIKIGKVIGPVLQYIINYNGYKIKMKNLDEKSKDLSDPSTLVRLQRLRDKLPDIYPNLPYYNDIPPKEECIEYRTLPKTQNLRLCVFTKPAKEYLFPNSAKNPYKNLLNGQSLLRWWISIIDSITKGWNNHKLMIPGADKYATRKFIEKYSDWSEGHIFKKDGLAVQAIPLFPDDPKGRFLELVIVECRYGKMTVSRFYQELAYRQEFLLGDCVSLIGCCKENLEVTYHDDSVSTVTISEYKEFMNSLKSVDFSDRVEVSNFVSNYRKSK
ERp5 inh: blocks human ERp5 reductase activity on insulin. Q15084. ERp5 insulin aggregation, absorbance 650 nm, 90 min. inhibition, % at 9.99 µM. 350,000 compounds, 0.05% hits;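 active means mean replicate inhibition above about 25%, with every replicate also reaching it, limit read from the data, passing the limit was not always enough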
PDI turbidity: PDI (human) enzyme inhibition | 350,000 compounds, 0.052% hits | inhibition, % at 10 µM | AID 588391 | PDI insulin aggregation turbidity, A650, 90 min;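 active means mean inhibition across replicates of 30% or more, whatever share of single replicates reach that level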
PvdQ acylase: P. aeruginosa PvdQ acylase inhibition. purified PvdQ acylase, fluorescence plate reader. inhibition, % at 10 µM. 340,000 compounds, 0.063% hits. AID 488965; in the data active means inhibition above about 30%, passing the limit was not always enough;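 further: 0% = vehicle neutral wells and 100% = reference inhibitor wells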
Efflux pump mplx: antifungal efflux pump inhibition, Nile Red retention | 330,000 compounds, 0.44% hits | S. cerevisiae Candida pump triplex | AID 485275 | inhibition, % at 10 µM;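 active means plate passing quality check with inhibition over a set limit, or well fluorescence over plate mean plus 4 SD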;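 further: Nile Red retained in pooled yeast measured as flow cytometry median fluorescence; 0% = buffer negative control and 100% = Enniatin B positive control; higher means more Nile Red kept so more efflux inhibition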
An asterisk follows results filed as active; nt = no result shown. A selection: hits, their analogues and other compounds. The true share with any hit is near 0.54%.

SMILES	Rtt109 Vps75	ERp5 inh	PDI turbidity	PvdQ acylase	Efflux pump mplx
c1ccc2sc(-c3ccc4c(c3)OCO4)nc2c1	18	nt	-4	49*	0
C[C@H](CO)N1C[C@H](C)[C@@H](CN(C)CC2CCCCC2)Oc2c(NC(=O)CCCCCC(=O)Nc3ccccc3N)cccc2C1=O	nt	-1	nt	nt	nt
CCC1CCc2c(sc(N)c2C(N)=O)C1 (stereo not given)	1	-7	-3	-6	0
COc1ccc(S(=O)(=O)N(C)C[C@@H]2OCCCC[C@@H](C)Oc3ccc(NS(=O)(=O)c4ccc(Cl)cc4)cc3C(=O)N([C@@H](C)CO)C[C@H]2C)cc1	nt	12	nt	nt	nt
CC(C)C#Cc1ccc2c(c1)O[C@@H](CN(C)CC1CC1)[C@@H](C)CN([C@@H](C)CO)S2(=O)=O	nt	1	nt	nt	nt
N=c1c[n+](N2CCOCC2)[n-]o1	56*	-5	-9	-8	0
O=C(O)c1nn(-c2ccccc2)nc1-c1nn(-c2ccccc2)nc1C(=O)O	-23	nt	-5	-12	0
C[C@H]1CN([C@@H](C)CO)C(=O)c2ccccc2-c2ccccc2CO[C@H]1CN(C)Cc1cccc(F)c1	nt	-13	nt	nt	nt
Cn1c(COc2ccccc2)nnc1SCC(=O)Nc1nnc(C2CC2)s1	0	27*	-2	-13	nt
CC(C)Sc1cc(N2CCCC2)nc(-c2ccccc2)n1	-4	nt	-3	-16	0
O=C([C@@H]1CC=C[C@@H]2CCN(C3CCCCC3)C(=O)[C@@H]21)N1CCN(c2ccccc2)CC1	5	1	-4	-3	0
CCOC(=O)C1CCN(c2ccc([N+](=O)[O-])c(C(C)=O)c2)CC1	115*	-2	-14	20	0
COc1ccc(S(=O)(=O)N(C)C[C@@H]2Oc3ccc(NC(=O)c4ccncc4)cc3C(=O)N([C@H](C)CO)C[C@@H]2C)cc1	nt	64*	nt	nt	nt
Clc1ccc2scc(CN3CCCCC3)c2c1	38	nt	13	33*	0
CCCNC(=O)C[C@H]1C[C@@H]2c3cc(NS(C)(=O)=O)ccc3O[C@@H]2[C@H](CO)O1	nt	-6	nt	nt	nt
O=C(COC(=O)c1ccccn1)c1cccc(Br)c1	12	3	-11	2	1
C=CCSc1ncc(-c2ccccc2)cn1	0	-5	3	0	0
C[C@H]1CCCCO[C@@H](CN(C)C(=O)Nc2ccc(F)cc2)[C@@H](C)CN([C@@H](C)CO)C(=O)c2cc(NS(C)(=O)=O)ccc2O1	nt	3	nt	nt	nt
Cc1ccccc1S(=O)(=O)N1CC(=O)N2[C@H](C1)[C@@H](c1ccc(C#CCC(C)C)cc1)[C@@H]2CO	nt	1	nt	nt	nt
Cc1ccc(-c2cnc3c(c2)C(=O)N([C@H](C)CO)C[C@@H](C)[C@@H](CN(C)C)O3)cc1	nt	-7	nt	nt	nt
O=C(Oc1ccc2ccccc2c1)c1cncc(Br)c1	1	3	1	-11	0
COCCN1Cc2cccc(C(=O)Nc3ccc(-c4nc5ccccc5[nH]4)cc3)c2C1=O	55*	nt	-8	9	0
COc1ccc(OC)c(C2CC(=O)N3CN(c4ccc(C)c(Cl)c4)CSC3=C2C#N)c1 (stereo not given)	91*	-6	nt	-8	0
CC(=O)Nc1ccc(S(=O)(=O)N2CCN=C2SCc2ccc(C)cc2)cc1	12	11	1	-9	0
O=C(c1cccc([N+](=O)[O-])c1)N1CC2C3C=CC(C3)C2C1 (stereo not given)	0	-9	-6	43*	0
SMILES	Rtt109 Vps75	ERp5 inh	PDI turbidity	PvdQ acylase	Efflux pump mplx
COc1cc(-c2oc3cc(O)cc(O)c3c(=O)c2O[C@@H]2O[C@H](COC3O[C@@H](C)[C@H](O)[C@@H](O)[C@H]3O)[C@@H](O)[C@H](O)[C@H]2O)ccc1O (stereo not given in full)	7	-2	56*	4	0
NCC12CC3CC(C1)CC(c1ccc(Cl)cc1)(C3)C2	51*	-3	7	-12	0
Cn1c(SCC(=O)NC2CCCCC2)nnc1-c1cccnc1	54*	7	-2	1	0
Nc1ccc(Nc2ccncc2[N+](=O)[O-])cc1	50*	nt	4	9	0
O=C(c1ccco1)N(CCC(c1ccccc1)c1ccco1)Cc1ccco1 (stereo not given)	27	nt	5	-6	0
COc1ccc(-c2nc3ccccc3s2)cc1	0	-1	-56	67*	nt
COc1cc([N+](=O)[O-])cc(/C=C2/SC(=S)N(Cc3ccccc3)C2=O)c1O	2	0	4	4	3.0*
O=C(C1CCCO1)N1CCN(C(=S)Nc2ccc(Cl)cc2Cl)CC1 (stereo not given)	53*	3	11	1	0
C[C@H](CO)N1C[C@H](C)[C@@H](CN(C)C(=O)CCCN(C)C)OCCCC[C@H](C)Oc2ccc(NC(=O)CCCN(C)C)cc2C1=O	nt	0	nt	nt	nt
COC(=O)C[C@@H]1C[C@@H]2c3cc(NC(=O)Cc4ccncc4)ccc3O[C@@H]2[C@H](CO)O1	nt	36*	nt	nt	nt
Cc1cc2c3c(c1)C1(C(=O)N3C(C)(C)CC2C)C(C#N)=C(N)Oc2n[nH]c(C)c21 (stereo not given)	1	nt	38*	-11	0
COc1ccc2c3c([nH]c2c1)[C@@H](CO)N(Cc1nccs1)CC31CN(C(=O)C2CCCC2)C1	nt	80*	nt	nt	nt
O=C(C[C@@H]1C=C[C@@H](NC(=O)Cc2ccccn2)[C@H](CO)O1)NCCCN1CCOCC1	nt	-1	nt	nt	nt
CCOC(=O)c1ccc(N2Cc3ccccc3C2=N)cc1	-2	nt	-1	58*	0
Cc1ccc2nc(-c3cccc(Br)c3)c(Cc3cccc(Cl)c3)n2c1	nt	25*	nt	nt	nt
COc1cccc(CC(=O)NNC(=O)CN(C)S(=O)(=O)c2ccc(C)cc2)c1	2	27*	5	-9	0
CC[C@@H](C)[C@H](NC(=O)OC(C)(C)C)c1nnc(S(=O)(=O)Cc2cc(C)ccc2C)o1	133*	nt	2	-10	0
CC(C)NC(=O)NCC[C@H]1CC[C@@H](NS(=O)(=O)c2ccccc2)[C@H](CO)O1	nt	1	nt	nt	nt
COc1ccc(OC)c(/C=C2\SC(=S)N(C(C(=O)O)c3ccccc3)C2=O)c1 (stereo not given)	66*	-1	-5	3	0
CC(=O)Oc1ccc(C2OC(=O)c3ccccc3N2C(C)=O)cc1 (stereo not given)	4	nt	32*	-2	0
C[C@@H]1O[C@@H](O[C@H]2[C@H](O)[C@@H](O)[C@H](Oc3c(-c4ccc(O)c(O)c4)oc4cc(O)cc(O)c4c3=O)O[C@@H]2CO)[C@H](O)[C@H](O)[C@H]1O	1	-7	67*	-8	0
O=C(NC[C@@H]1CC[C@@H]2[C@@H](CN2S(=O)(=O)c2ccccc2)O1)NC1CCCCC1	nt	0	nt	nt	nt
COc1ccc(NC(=O)N(C)C[C@@H]2OCCCC[C@H](C)Oc3ccc(NS(=O)(=O)c4ccc(OC)cc4)cc3C(=O)N([C@H](C)CO)C[C@H]2C)cc1	nt	-3	nt	nt	nt
O=C(/C=C/c1ccc([N+](=O)[O-])cc1)c1ccco1	-9	-1	-8	0	0
CC(=O)c1c(N2CCCC2)[nH]c(-c2ccccc2)nc1=S	1	-6	-1	-10	0

Screening data deposited in PubChem BioAssay by several laboratories.
